BoNT A protease – inhibitors of Botulinum neurotoxin A light chain protease; inhibition, % at 10 µM; multiplex microsphere protease substrate cleavage, flow cytometry; AID 588499; hit rate 0.17% among 360,000; note: plate controls were buffer without enzyme for full effect and enzyme alone for no effect
Anthrax LF inh2 – inhibitors of Bacillus anthracis lethal factor protease; P15917; multiplex microsphere protease cleavage assay, LF; inhibition, % at 10 µM; hit rate 0.12% among 360,000; note: plate controls were buffer without enzyme for full effect and enzyme alone for no effect
Bead autofluor – flagged as autofluorescent in microsphere protease counterscreen; compound autofluorescence counterscreen, microsphere flow cytometry; active compounds read high; fluorescence intensity (no concentration beside the values); hit rate 3.1% among 360,000; AID 624483; in the data active = fluorescence intensity above about 16000; inconclusive = no clear call, values can overlap the other calls
SSB-PriA inh – blocks PriA binding to SSB C-terminal tail; AlphaScreen SSBct-PriA binding, biotinylated peptide; inhibition, % at 33 µM; hit rate 0.6% among 430,000; AID 1272365; in the data active = inhibition mostly above about 37%, no sharp cut-off; inactive = mostly below about 20%;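 note: plate controls were negative control peptide for no effect and reference peptide for full effect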
BoNT F protease – inhibitors of Botulinum neurotoxin F light chain protease | Multiplex microsphere protease cleavage assay, flow cytometry | inhibition, % at 10 µM | hit rate 0.22% among 360,000 | AID 588497; in the data active = inhibition above about 35%, passing the limit was not always enough; inconclusive = no clear call, values can overlap the other calls; note: plate controls were buffer without enzyme for full effect and enzyme alone for no effect
The depositor's hits bear a star; u = inconclusive; x = not tested or not shown. In the library only some 3.1% were active in any assay of this set; here they are far more common. Cut-off read from the data, not from the text of the source, unless noted: active = inhibition above about 30%; inconclusive = no clear call, values can overlap the other calls; inactive = below that.

SMILES | BoNT A protease | Anthrax LF inh2 | Bead autofluor | SSB-PriA inh | BoNT F protease
Cn1cccc(C(=O)N2CCC(Oc3ncccc3Cl)CC2)c1=O | x | x | x | -3.0 | x
O=C(Nc1cccc([N+](=O)[O-])c1)Nc1ccc2c(c1)CCC2 | -1.2 | -4.3 | 6226 | -5.8 | -0.1
O=C1c2cccc3c([N+](=O)[O-])ccc(c23)C(=O)N1c1ccc(Cl)cn1 | -0.5 | 1.3 | 20167* | -8.9 | -2.4
O=C(NCc1cccs1)N1CCC[C@H](Cc2nc(-c3cnccn3)no2)C1 | x | x | x | -10.0 | x
COc1ccc(Nc2ncnc3sc(-c4ccccc4)cc23)cc1 | u | 2.8 | 19970* | -33.2 | -1.6
CCC(=O)Nc1nnc(-c2cccc(Br)c2)o1 | x | x | x | -13.0 | x
CC(=O)OC(C(O)=C(C#N)c1nc2ccccc2[nH]1)c1ccccc1 (stereo not given) | x | x | x | -4.1 | x
O=c1c2ccccc2sn1-c1ccccc1 | 70.4* | 1.5 | 3386 | 11.3 | -0.1
Cn1ccnc1SCc1cc(=O)c(OC(=O)/C=C/c2ccc3c(c2)OCO3)co1 | x | x | x | 2.0 | x
O=C(NCCCN1CCOCC1)c1ccc(Br)s1 | 0.5 | 0.7 | 10455 | -13.2 | 0.6
Cn1c(=O)c2c(nc(CN3CCN(c4ccccc4)CC3)n2Cc2ccccc2Cl)n(C)c1=O | u | -0.3 | 19891* | -12.4 | -2.2
CC(C)c1[nH]nc2c1C(c1cccs1)C(C#N)=C(N)O2 (stereo not given) | -3.5 | 1.9 | 20949* | -14.8 | -5.5
CC(C)S(=O)(=O)c1ccc(C(=O)Nc2ncnc3c2CCC3)cc1 | x | x | x | -9.0 | x
Cn1nc(CN(Cc2ccco2)C(=O)c2cccs2)c2c1CCC2 | x | x | x | -5.0 | x
Clc1cc2c(c3ncccc13)OCN(CCCN1CCOCC1)C2 | x | x | x | 105.0* | x
Cc1cc(C)c2sc(NC(=O)C3CCCCN3S(C)(=O)=O)nc2c1 (stereo not given) | x | x | x | -13.0 | x
CC(C)c1nc2oc3ccccc3c(=O)c2c(=O)n1-c1ccccc1 | 6.0 | -17.4 | 17355* | -10.4 | 4.5
CN(C)C(=S)NN=C(c1ccccn1)c1ccccn1 | x | x | x | 161.5* | x
OCCNc1nc2ccc(Br)cc2c(-c2ccccc2)c1-c1cc(-c2ccccc2)c2cc(Br)ccc2n1 | x | x | x | -7.0 | x
COc1ccc(Cn2c(=O)[nH]c3cccnc3c2=O)cc1 | x | x | x | -3.0 | x
COc1cc(/C=N\NC(=O)c2[nH]nc3c2CCc2ccccc2-3)ccc1O | x | x | x | 5.0 | x
CCCOc1ccc(-c2nn(-c3ccccc3)cc2/C=C2\SC(=S)N(C3CCS(=O)(=O)C3)C2=O)cc1 (stereo not given) | 49.0* | 46.6* | 5968 | 10.7 | 40.2*
CCOc1ccccc1C1CC(=O)Nc2cc3c(cc21)OCCO3 (stereo not given) | -2.7 | -2.0 | 16905* | 6.0 | -4.2
CC(=O)N1CCC2(CC1)CC(O)c1ccccc1O2 (stereo not given) | x | x | x | -11.0 | x
c1ccc2c(c1)[nH]c1c(N3CCOCC3)ncnc12 | -0.9 | 1.5 | 6374 | -0.1 | -11.6
SMILES | BoNT A protease | Anthrax LF inh2 | Bead autofluor | SSB-PriA inh | BoNT F protease
Cc1ccc(-c2noc(CCC(=O)NCc3ccco3)n2)cc1 | 0.2 | -3.3 | 19424* | -8.7 | -1.6
O=C(Nc1ccc(Cl)c(Cl)c1)c1coc(NC(=O)c2cccs2)n1 | x | x | x | 1.0 | x
O=C(Nc1nnc(SCc2ccccc2)s1)c1cccs1 | -0.1 | -2.2 | 2670 | -7.6 | -0.5
S=C(NNc1ccccc1)Nc1ccccc1 | x | x | x | 16.0 | x
O=C(NCc1ccccc1Cl)C(=O)NCC(c1ccsc1)N1CCCCCC1 (stereo not given) | x | x | x | -21.0 | x
CCc1cccc(C)c1NC(=S)NCCc1c(C)[nH]c2ccc(C)cc12 | -1.2 | -6.6 | 5910 | 39.8* | -7.6
Cc1nc(NC(=S)NC(=O)c2cccs2)sc1C(=O)N(C)C | -1.7 | -0.4 | 22794* | -1.7 | -1.2
COc1cc(OC)c2c(-c3ccccc3)cc(=O)oc2c1C(CCN1CCCC(C)C1)c1ccc(N(C)C)cc1 (stereo not given) | -1.3 | -7.0 | 4277 | 96.7* | -16.1
CC(=O)NCCOC(=O)Nc1cccnc1 | 0.5 | -0.1 | 5709 | -11.0 | -3.2
Cc1cc(-c2nnc(NC(=O)c3ccccc3)o2)n(C)n1 | x | x | x | 2.0 | x
CCCN1C(=O)C2ON(c3ccccc3)C(c3ccncc3)C2C1=O (stereo not given) | x | x | x | -13.0 | x
COc1ccc(-c2nc(C#N)c(N3CCCCC3)o2)cc1OC | x | x | x | 59.2* | x
COc1ccccc1OCC(=O)NCCN1CCN(c2ccc(Cl)cc2)CC1 | x | x | x | -16.0 | x
CCOc1cc(C(=O)Nc2ccc3c(c2)C(=O)NCCO3)cc(OCC)c1OCC | x | x | x | -19.0 | x
CC(=O)Nc1ccc2nc(NC(=O)c3ccnn3C)sc2c1 | x | x | x | 2.0 | x
Cc1ccc(/C=C/S(=O)(=O)Nc2ccc(CC(=O)N3CCOCC3)cc2)cc1 | x | x | x | -9.0 | x
COc1cccc(C(=O)Nc2ncc3c(n2)CC(C)CC3=O)c1 (stereo not given) | -4.7 | -3.2 | 24790* | 5.0 | -10.2
O=C(Nc1nc(-c2ccccn2)cs1)c1cc(Cl)ccn1 | x | x | x | 99.0* | x
O=Cc1ccc(Sc2nnc(-c3ccccc3)o2)c([N+](=O)[O-])c1 | u | -7.1 | 19318* | -3.4 | 4.1
COc1ccc(-c2nc(C#N)c(N3CCCN(C)CC3)o2)cc1 | x | x | x | 69.3* | x
CCCC(=O)Nc1ccc(NC(=O)c2ccco2)c(OC)c1 | -0.6 | 1.1 | 11080 | -7.4 | 1.7
O=C(C1CC(c2ccccc2O)=NO1)N1CCC2(CC1)OCCO2 (stereo not given) | 6.1 | 0.0 | 20077* | -7.7 | 6.9
CS(=O)(=O)N(CC(=O)NC1CCCC1)Cc1ccc(Cl)cc1 | -2.7 | 0.3 | 17349* | -10.3 | -0.4
CC(c1ccco1)N(C(=O)c1ccc(C(F)(F)F)cc1)c1ccccn1 (stereo not given) | 0.3 | -0.8 | 4270 | -9.4 | -0.5
COc1ccc(S(=O)(=O)N2CCCC2C(=O)NC2=NCCS2)cc1 (stereo not given) | x | x | x | -1.0 | x
SMILES | BoNT A protease | Anthrax LF inh2 | Bead autofluor | SSB-PriA inh | BoNT F protease
COc1ccc(S(=O)(=O)NCCOc2ccc3nnc(-c4ccccc4)n3n2)cc1F | x | x | x | -15.0 | x
Cc1cc2n(n1)C(c1cn(-c3ccccc3)nc1C)Nc1c(C)cccc1-2 (stereo not given) | -1.1 | -22.6 | u | -16.9 | -5.8
CC(O)(CNS(=O)(=O)Cc1cc(F)ccc1F)c1ccc2c(c1)OCO2 (stereo not given) | x | x | x | -29.0 | x
CC(C)OC(=O)c1cccnc1N1CCN(c2ccc(F)cc2)CC1 | -2.1 | -2.6 | 23861* | -28.5 | -1.8
Cc1cccc(NC(=O)/C=C/c2cccs2)n1 | -1.6 | -0.8 | 21452* | -6.1 | -3.2
CCCCn1c(=N)n(CC(O)COc2cccc(C)c2)c2ccccc21 (stereo not given) | -2.6 | -3.5 | 23566* | -11.2 | -5.6
CN(C)CCCN1C(=O)c2ccc(C(=O)O)cc2C1=O | x | x | x | 0.0 | x
Cc1ccc(Cl)cc1N1CCN(S(=O)(=O)c2c(C)[nH]c(=O)[nH]c2=O)CC1 | u | 0.4 | 19342* | -7.0 | 1.4
CCCCn1c(N(CCOC(C)=O)C(C)=O)nc2ccccc21 | 4.0 | -10.0 | 19843* | -6.6 | 7.0
CCOCCC(=O)Nc1cc(Cl)ccc1OC | 0.8 | -1.8 | 22752* | -4.8 | 1.4
O=C(CCc1csc(NC(=O)c2ccc(F)cc2)n1)Nc1nc(-c2cccnc2)cs1 | x | x | x | -15.0 | x

From PubChem
